Measurements published in PubChem BioAssay AID2283123 (EPA ToxCast).
Results filed as inconclusive are left out. Activity calls are given as the source filed them. How the source made its calls: active means hit-call score of the fitted dose curve at least 0.9, where 1 is the maximum; inconclusive means response in the unintended direction; inactive means score below 0.9.

Biological target: rat CYP2E1, Cyp2e1 (gene 25086) (UniProt P05182)
Assay: NVS_ADME_rCYP2E1: NovaScreen (NVS) CYP450-related Enzyme Activity (ADME) Assay for rat CYP2E1
Procedure: NVS_ADME_rCYP2E1 is a biochemical, single-readout assay that uses extracted gene-proteins in a cell-free assay. Measurements were taken 1 hour after chemical dosing in a 96-well plate.NVS_ADME_rCYP2E1 is one of one assay component(s) measured or calculated from the NVS_ADME_rCYP2E1 assay. It is designed to make measurements of enzyme activity, a form of enzyme reporter, as detected with fluorescence intensity signals by Fluorescence technology.Data from the assay component NVS_ADME_rCYP2E1 was analyzed into 1 assay endpoint. This assay endpoint, NVS_ADME_rCYP2E1, was analyzed in the positive analysis fitting direction relative to Acetonitrile as the negative control and baseline of activity. Using a type of enzyme reporter, loss-of-signal activity can be used to understand changes in the enzymatic activity as they relate to the gene Cyp2e1. Furthermore, this assay endpoint can be referred to as a primary readout, because this assay has produced multiple assay endpoints where this one serves a enzymatic activity function. To generalize the intended target to other relatable targets, this assay endpoint is annotated to the cyp intended target family, where the subfamily is xenobiotic metabolism.
Binding assays used specific radioligands (tritiated, iodinated) with non-radioactive competitive displacement ligands in agonist or antagonist protocols (as indicated) and various reference compounds and inhibitors to titrate specific binding to receptors and transporters. Most enzyme assays (CYPs, kinases, phosphatases, proteases, HDACs) used recombinant protein and specific substrates (fluorescence mostly, some colorimetric and radioactive) and inhibitors, followed by a biochemical separation of substrate and product. All assays for the biochemical HTS were initially run in duplicate at a single concentration (10 uM for CYP450 assays and 25 uM for all others). Assay-chemical combinations meeting a pre-defined threshold (e.g., 30% inhibition and other criteria defined below) were then run in singleton concentration-response format with maximum concentration of 20 uM for CYPs and 50 uM for all others. Each assay was run with positive and negative controls, and concurrent controls on every plate. The follow-up (secondary) screen tested active chemical-pairs in concentration series, as well as a few additional assays not tested in the primary screen, some selected negative inactives, and several cases re-run in the concentration series for confirmatory purposes.

Sequence of rat CYP2E1, Cyp2e1 (gene 25086) (P05182 whole entry, looked up): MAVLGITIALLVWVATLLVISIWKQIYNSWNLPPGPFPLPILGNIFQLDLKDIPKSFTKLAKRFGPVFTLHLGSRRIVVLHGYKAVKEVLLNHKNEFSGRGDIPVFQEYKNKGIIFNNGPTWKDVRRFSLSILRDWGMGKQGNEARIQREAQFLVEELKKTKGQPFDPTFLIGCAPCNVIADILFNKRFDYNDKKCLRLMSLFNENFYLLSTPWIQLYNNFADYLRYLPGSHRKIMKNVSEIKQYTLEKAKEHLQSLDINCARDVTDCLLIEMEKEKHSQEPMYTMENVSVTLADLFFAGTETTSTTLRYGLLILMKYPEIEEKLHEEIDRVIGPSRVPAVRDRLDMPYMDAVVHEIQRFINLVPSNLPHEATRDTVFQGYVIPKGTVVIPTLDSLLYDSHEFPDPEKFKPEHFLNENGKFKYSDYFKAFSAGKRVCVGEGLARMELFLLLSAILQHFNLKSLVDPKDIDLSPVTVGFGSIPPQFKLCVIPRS

SMILES | AC50 | outcome
C#CCOC(=O)[C@@H](C)Oc1ccc(Oc2ncc(Cl)cc2F)cc1 | 1.6 µM (active) | –
N#CSCSc1nc2ccccc2s1 | 10 µM (active) | –
S=C(S)NCCNC(=S)S.[Mn+2].[S-]C([S-])=NCCN=C([S-])[S-].[Zn+2] | – | inactive
S=C([S-])NCCNC(=S)[S-].[Mn+2] | – | inactive
